Measured values as given in PubChem BioAssay.
For some assays here: Entries with a potency or affinity are not part of this list. Records with an inconclusive call do not appear. This is one part of the list. Calls of active or inactive are those of the source. Unless noted, no rule for the calls is given here.

Legend:
[1] = IOSE-T80 viability loss, PAX8-independent line – cell-based, cherry-pick, selectivity assay for PAX8 inhibitor project, dose response (AID 687032;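 active = fitted half-maximal concentration for viability loss no higher than twice the top valid dose, in every repeat run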;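 also: cells exposed to compound for 96 h before reading; 0% = neutral control wells and -100% = 2 µM mitoxantrone kill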)
[2] = CMV-driven luciferase expression suppression in HEK293 – cell-based, luminescence, dry powder, counter-screen for Pax8 inhibitor project, dose response (AID 743020;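 active = signal-lowering compounds whose fitted half-maximal concentration is at or below twice the top tested dose in every run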;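 also: HEK293 cells stably expressing the CMV luciferase reporter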)
[3] = general cell-killing toxicity readout – plate reader, dry powder samples, cytotoxicity control for PAX8 inhibitor project, dose response (AID 743021)
[4] = IGROV1 cell killing – plate reader, dry powder samples, PAX8 inhibitor project, dose response (AID 743043);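 also: more negative means fewer viable cells or more cytotoxicity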
[5] = toxicity toward immortalized ovarian surface epithelium – cell-based, plate reader, dry powder samples, cytotoxicity control for PAX8 inhibitor project, dose response (AID 743045);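 also: 0% = neutral control median and -100% = positive control median; more negative values mean more cell killing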
[6] = A2780 cell killing – plate reader, dry powder samples, cytotoxicity control, dose response (AID 743046);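 also: 0% = neutral control wells and -100% = cytotoxic reference compound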
[7] = OVCAR8 cell viability loss – plate reader, dry powder samples, PAX8 project, dose response (AID 743197)
[8] = RMG-1 ovarian cancer cell viability loss – cherry-pick, dose response (AID 687029;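 active = signal drop whose fitted half-maximal concentration is at most twice the top valid dose, in every test run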;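 also: cells exposed to compound for 96 hours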)
[9] = OVCAR-3 cell viability loss – plate reader, dry powder samples, PAX8 inhibitor project, dose response (AID 743044); details: max activity: at 35 µM, active compounds read low unless noted
[10] = small-molecule DNA binding by polarization – biochemical, fluorescence polarization, cherry-pick, counter-screen for EWS/Fli inhibitor project, dose response (AID 720586;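 active = fitted curve reaches a 35% signal fall AC35 below twice the sample's top valid tested dose, actives reach about 48 µM in these data; inactive = the rest, including activity in the rising direction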;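 also: 0% = neutral control median and -100% = 10 µM mitoxantrone control median; lower polarization ratio signals compound binding to DNA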)

C[C@@H]1CN([C@H](C)CO)C(=O)c2cc(NC(=O)Cc3ccccc3)ccc2O[C@@H](C)CCCCO[C@H]1CN(C)Cc1ccc(C(F)(F)F)cc1
inactive: outcome [1] | outcome [2] | outcome [3] | outcome [4] | outcome [5] | outcome [6]

C[C@@H]1CCCCO[C@H](CN(C)Cc2ccncc2)[C@H](C)CN([C@H](C)CO)C(=O)c2cc(NC(=O)Nc3ccc(C(F)(F)F)cc3)ccc2O1
inactive: outcome [1] | outcome [2] | outcome [3] | outcome [4] | outcome [5] | outcome [6] | outcome [7]

Cc1cccc2sc(N(CCCN(C)C)C(=O)CCS(=O)(=O)c3ccccc3)nc12
inactive: outcome [8] | outcome [3]

COc1cccc(-c2ccc3c(c2)[C@@H]2[C@@H](CCN2S(=O)(=O)c2ccccc2C)[C@H](CO)N3C)c1
inactive: outcome [1] | outcome [2] | outcome [3] | outcome [4] | max activity [9] -25.8% [at 30 µM, active compounds read low] | outcome [5] | outcome [6] | outcome [7]

C[C@H](CO)N1C[C@H](C)[C@@H](CN(C)S(=O)(=O)c2ccc(Cl)cc2)OCCCC[C@H](C)Oc2ccc(NS(=O)(=O)c3ccc(F)cc3)cc2C1=O
inactive: outcome [1] | outcome [2] | outcome [3] | outcome [4] | outcome [5] | outcome [7]

Cc1ccc(S(=O)(=O)N(C)C[C@@H]2Oc3ccc(NC(=O)Nc4ccc(C(F)(F)F)cc4)cc3CC(=O)N([C@@H](C)CO)C[C@@H]2C)cc1
inactive: outcome [1] | outcome [2] | outcome [3]

COc1ccc2c3c([nH]c2c1)[C@@H](CO)N(C(=O)Nc1cccc(F)c1)CC31CCN(S(=O)(=O)c2cccc(C)c2)CC1
inactive: outcome [1] | outcome [2] | outcome [3] | outcome [4] | max activity [9] -9.13% [at 8 µM, active compounds read low] | outcome [5] | outcome [6] | outcome [7]

CC(C)(C)c1nnc(NC(=O)CCS(=O)(=O)c2ccccc2)s1
inactive: outcome [8] | outcome [3] | outcome [5] | outcome [6]

C[C@H]1CCCCO[C@H](CN(C)Cc2ccc(C(F)(F)F)cc2)[C@@H](C)CN([C@@H](C)CO)C(=O)c2cc(NC(=O)Nc3ccc(F)cc3)ccc2O1
inactive: outcome [1] | outcome [2] | outcome [3] | outcome [4] | max activity [9] -16.7% | outcome [5] | outcome [6] | outcome [7]

C=C(C)c1cccc(C(C)(C)NC(=O)N2CCN(c3ccccc3OC)CC2)c1
inactive: outcome [1] | outcome [2] | outcome [3]

C[C@H]1CCCCO[C@H](CN(C)C(=O)Nc2ccc(C(F)(F)F)cc2)[C@@H](C)CN([C@@H](C)CO)C(=O)c2cc(NS(=O)(=O)c3cccs3)ccc2O1
inactive: outcome [1] | outcome [2] | outcome [3] | outcome [4] | max activity [9] -51.4% | outcome [5] | outcome [6] | outcome [7]

O=S(=O)(c1ccccc1F)N1CC[C@@H]2[C@H](CO)Nc3ccc(C4=CCCCC4)cc3[C@@H]21
inactive: outcome [1] | outcome [2] | outcome [3] | outcome [4] | max activity [9] 8.04% | outcome [5] | outcome [6] | outcome [7]

C[C@H]1CCCCO[C@@H](CN(C)Cc2ccncc2)[C@@H](C)CN([C@@H](C)CO)C(=O)c2cc(NC(=O)Nc3ccc(C(F)(F)F)cc3)ccc2O1
inactive: outcome [1] | outcome [2] | outcome [3] | outcome [4] | max activity [9] -18.9% [at 16 µM, active compounds read low] | outcome [5] | outcome [6]

COc1ccccc1NC(=O)N1CCCCN2[C@H](C1)[C@@H](c1ccc(-c3cccc(C#N)c3)cc1)[C@@H]2CO
inactive: outcome [1] | outcome [2] | outcome [3] | outcome [4] | outcome [5] | outcome [6]

C[C@@H]1CCCCO[C@H](CN(C)C(=O)Cc2ccccc2)[C@@H](C)CN([C@@H](C)CO)C(=O)c2cc(NS(=O)(=O)c3ccc(Cl)cc3)ccc2O1
inactive: outcome [8] | outcome [3] | outcome [4] | outcome [5]

Cc1ccc(S(=O)(=O)Nc2ccc3c(c2)C(=O)N([C@H](C)CO)C[C@H](C)[C@@H](CN(C)S(=O)(=O)c2ccc(F)cc2)OCCCC[C@H](C)O3)cc1
inactive: outcome [1] | outcome [2] | outcome [3]

COc1ccc(-c2cc(C(F)(F)F)nc(S(=O)(=O)CCCC(=O)Nc3cc(C)on3)n2)cc1OC
inactive: outcome [8] | outcome [3] | outcome [6]

Oc1ccc(C[C@H]2CNC(=S)N2CC2CCCN2C[C@H](Cc2ccc(O)cc2)N2C[C@H](Cc3ccccc3)N(CC3CCCCCC3)C2=S)cc1 (some centres undefined)
inactive: outcome [1] | outcome [2] | outcome [3]

CCOc1ccc(C2=Nn3c(nnc3-c3ccccc3OC)SC2)cc1
inactive: outcome [1] | outcome [2]

C[C@@H]1CCCCO[C@H](CN(C)C(=O)c2ccccc2)[C@H](C)CN([C@@H](C)CO)C(=O)c2cc(NC(=O)Nc3ccc(C(F)(F)F)cc3)ccc2O1
inactive: outcome [1] | outcome [2] | outcome [3] | outcome [4] | outcome [5]

O=C(CCS(=O)(=O)c1ccccc1)Nc1nc2ccc(F)cc2s1
inactive: outcome [8] | outcome [3] | outcome [5] | outcome [6]

C[C@@H]1CCCCO[C@@H](CN(C)Cc2ccc(C(F)(F)F)cc2)[C@H](C)CN([C@@H](C)CO)C(=O)c2cc(NS(=O)(=O)c3ccc(Cl)cc3)ccc2O1
inactive: outcome [1] | outcome [2] | outcome [3] | outcome [4] | max activity [9] -25.4% [at 8 µM, active compounds read low] | outcome [5] | outcome [6] | outcome [7]

O=C(C1CCC1)N1CCCCN2[C@H](CO)[C@H](c3ccc(-c4cccc(F)c4)cc3)[C@H]2C1
inactive: outcome [1] | outcome [2] | outcome [3] | outcome [4] | max activity [9] 7.58% [at 0.26 µM, active compounds read low] | outcome [5] | outcome [6] | outcome [7]

OC[C@H]1O[C@@H](n2cnc3c(NCc4ccco4)ncnc32)[C@H](O)[C@@H]1O
inactive: outcome [8] | outcome [3]

C[C@H](CO)N1C[C@H](C)[C@H](CN(C)CC2CCCCC2)OCCCC[C@H](C)Oc2ccc(NC(=O)Nc3ccccc3)cc2C1=O
inactive: outcome [8] | outcome [3] | outcome [5] | outcome [6] | outcome [7]

COc1ccc(S(=O)(=O)Nc2ccc3c(c2)C(=O)N([C@H](C)CO)C[C@H](C)[C@H](CN(C)S(=O)(=O)c2ccc(F)cc2)OCCCC[C@H](C)O3)cc1
inactive: outcome [8] | outcome [3] | outcome [4] | max activity [9] -7.5% | outcome [5] | outcome [6] | outcome [7]

COc1ccc(NC(=O)Nc2ccc3c(c2)C(=O)N([C@@H](C)CO)C[C@@H](C)[C@@H](CN(C)Cc2ccc(C(F)(F)F)cc2)O3)cc1
inactive: outcome [1] | outcome [2] | outcome [3] | outcome [4] | max activity [9] -14.9% [at 0.5 µM, active compounds read low] | outcome [5] | outcome [6] | outcome [7]

CS(=O)(=O)Nc1ccc2c(c1)[C@@H]1C[C@@H](CC(=O)NCc3ccc(-c4ccccc4)cc3)O[C@@H](CO)[C@@H]1O2
inactive: outcome [1] | outcome [2]

C[C@H]1CN([C@@H](C)CO)S(=O)(=O)c2ccc(C#Cc3ccncc3)cc2O[C@@H]1CN(C)C(=O)Nc1ccc2c(c1)OCO2
inactive: outcome [1] | AC35 [10] | outcome [2] | outcome [3]

C[C@@H]1CCCCO[C@@H](CN(C)Cc2ccncc2)[C@H](C)CN([C@@H](C)CO)C(=O)c2cc(NC(=O)Nc3ccc(C(F)(F)F)cc3)ccc2O1
inactive: outcome [1] | outcome [2] | outcome [3] | outcome [4] | outcome [5] | outcome [6]

C[C@@H]1CN([C@@H](C)CO)C(=O)Cc2cc(NC(=O)CCCCCC(=O)Nc3ccccc3N)ccc2O[C@@H]1CN(C)Cc1ccc(C(F)(F)F)cc1
inactive: outcome [1] | outcome [2] | outcome [4] | outcome [5] | outcome [6]

COc1ccccc1C#Cc1ccc2c(c1)O[C@@H](CN(C)Cc1ccncc1)[C@H](C)CN([C@@H](C)CO)S2(=O)=O
inactive: outcome [1] | outcome [2] | outcome [4] | max activity [9] 20.3% [at 8 µM, active compounds read low] | outcome [5] | outcome [6]

C[C@@H]1CCCCO[C@H](CN(C)C(=O)Nc2cccc3ccccc23)[C@H](C)CN([C@@H](C)CO)C(=O)c2cc(NS(=O)(=O)c3ccc(Cl)cc3)ccc2O1
inactive: outcome [1] | outcome [2] | outcome [5] | outcome [6]

Cc1ccc(C)c(S(=O)(=O)N2CCN(c3ncnc4sccc34)CC2)c1
inactive: AC35 [10]

C[C@H](CO)N1C[C@H](C)[C@@H](CN(C)C(=O)c2ccc3c(c2)OCO3)Oc2cc(C#Cc3ccccc3F)ccc2S1(=O)=O
inactive: outcome [1] | outcome [3] | outcome [4] | max activity [9] -4.28% | outcome [5] | outcome [6] | outcome [7]

C[C@@H]1CN([C@H](C)CO)C(=O)c2cc(NC(=O)Nc3ccc(F)cc3)ccc2O[C@@H](C)CCCCO[C@H]1CN(C)Cc1ccc(C(F)(F)F)cc1
inactive: outcome [1] | outcome [3] | outcome [4] | outcome [5] | outcome [6] | outcome [7]

COc1ccccc1C#Cc1ccc2c(c1)O[C@@H](CN(C)Cc1ccncc1)[C@H](C)CN([C@H](C)CO)S2(=O)=O
inactive: outcome [1] | outcome [2] | outcome [5] | outcome [6]

C[C@@H]1CN([C@H](C)CO)C(=O)c2cc(NS(=O)(=O)c3ccc(Cl)cc3)ccc2O[C@@H](C)CCCCO[C@H]1CN(C)C(=O)Nc1ccc(C(F)(F)F)cc1
inactive: outcome [1] | outcome [3] | outcome [5]
